CYP2C9 inhib – blockers of cytochrome P450 2C9 activity – biochemical, luminescence, ADME assay, primary screen; P11712; CYP2C9 Supersomes, luciferin-H conversion; inhibition, % at 5 µM; actives 20% (n = 96,000);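 active = blocking of liver enzyme CYP2C9 beyond about 50% at 5 µM, limit read from the data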
sEH act – soluble epoxide hydrolase activators, primary screen, biochemical, human sEH; activation, % at 2 µM; Bifunctional epoxide hydrolase 2 (Homo sapiens), P34913; purified human sEH enzymatic activity, activator screen; actives 0.04% (n = 91,000); in the data active = activation above about 37%
Target sequence (P34913 whole entry, looked up): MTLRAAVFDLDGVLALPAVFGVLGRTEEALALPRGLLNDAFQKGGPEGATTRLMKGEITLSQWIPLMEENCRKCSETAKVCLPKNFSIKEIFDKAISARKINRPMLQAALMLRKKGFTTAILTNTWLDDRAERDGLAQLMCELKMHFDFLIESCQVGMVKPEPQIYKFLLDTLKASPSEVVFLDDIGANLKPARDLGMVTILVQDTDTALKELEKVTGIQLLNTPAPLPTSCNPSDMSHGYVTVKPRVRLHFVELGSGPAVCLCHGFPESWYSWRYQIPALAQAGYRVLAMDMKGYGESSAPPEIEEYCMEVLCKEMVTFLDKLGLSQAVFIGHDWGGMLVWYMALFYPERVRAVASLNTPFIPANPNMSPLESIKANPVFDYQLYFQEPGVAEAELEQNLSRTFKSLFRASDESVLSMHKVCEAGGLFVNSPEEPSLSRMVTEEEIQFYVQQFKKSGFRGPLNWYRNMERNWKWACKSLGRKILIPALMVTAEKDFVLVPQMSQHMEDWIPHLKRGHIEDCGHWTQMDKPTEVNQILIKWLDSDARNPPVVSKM
CYP2C19 inh – blockers of cytochrome P450 2C19 activity – biochemical, luminescence, ADME assay, primary screen; P33261; CYP2C19 Supersomes, luciferin-H EGE luminescence, 30 min; inhibition, % at 5 µM; actives 21% (n = 96,000); AID 778, 2007;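 active = CYP2C19 inhibition above a set limit at 5 µM in the primary screen, cut at about 50% in these data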
sEH inhibitor – soluble epoxide hydrolase inhibitors, primary screen, biochemical, human sEH | recombinant human sEH enzymatic activity assay | AID 707, 2007 | Bifunctional epoxide hydrolase 2 (Homo sapiens), P34913 | actives 0.34% (n = 91,000) | inhibition, % at 2 µM; in the data active = inhibition above about 80%
CYP2C19 act – human CYP2C19 activators, primary screen, biochemical, luminescence. Cytochrome P450 2C19 (Homo sapiens), P33261. recombinant CYP2C19, luciferin-H EGE luminescence; stronger effect = higher value; 0 = fully inhibited enzyme, 1 = untreated enzyme. activation factor at 5 µM. 96,000 tested, under 10 active. AID 1025, 2008;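 active = activation factor of at least 2 at 5 µM in the primary screen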
CYP2C9 act – human CYP2C9 activators, primary screen, biochemical, luminescence. Cytochrome P450 2C9 (Homo sapiens), P11712. recombinant CYP2C9, luciferin-H conversion; stronger effect = higher value; factor 1 = untreated enzyme, 0 = blocked. activation factor at 5 µM. actives 1.4% (n = 96,000). AID 1024, 2008;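 active = activation factor of 2 or more for CYP2C9 at a 5 µM dose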
Each line names hits and unclear results; the compound was inactive in the other large screens. The list is not random: actives were taken first. Their share in the collection is about 27%.

COc1cc(S(=O)(=O)NC(C)C)ccc1Cl	CYP2C19 inh 53, CYP2C9 act 2.5
Fc1cc2nc(-c3ccncc3)[nH]c2cc1F	CYP2C19 inh 64.2
ONC(=Nc1ccc(Cl)cc1)c1ccccc1	CYP2C19 inh 91 (no result: sEH act, sEH inhibitor)
CCOc1ccccc1-n1c(CN2CCN(C(=O)c3ccco3)CC2)nc2ccccc2c1=O	CYP2C9 inhib 65.3, CYP2C19 inh 56.6
CCOC(=O)C1=C(C)Nc2ccc(C)cc2S1	CYP2C19 inh 66
Cc1nc(N2CCN(C(=O)c3ccco3)CC2)c2oc3ccccc3c2n1	CYP2C9 inhib 53.1, CYP2C19 inh 69.8 (no result: sEH act, sEH inhibitor)
COc1ccc(C(c2c[nH]c3ccccc23)c2c[nH]c3ccccc23)cc1O	CYP2C9 inhib 100.3, CYP2C19 inh 94.6
CC(=O)Nc1ccc(S(=O)(=O)NC2(C(F)(F)F)NC(=O)N(C3CCCCC3)C2=O)cc1 (stereo not given)	none
CCOC(=O)c1cnn(-c2nc(-c3ccccc3)cs2)c1C(F)(F)F	CYP2C9 inhib 87.8
COc1ccc2c(C(=O)CN(C)C3CCCCC3)c[nH]c2c1	none (no result: CYP2C9 inhib, CYP2C19 inh, CYP2C19 act, CYP2C9 act)
CCC(=O)N/C(=N\OCc1ccc(F)cc1)c1nonc1NC(=O)CC	CYP2C19 inh 65
CCC(C)NC(=O)c1cc2cc3ccc(OC)cc3nc2s1 (stereo not given)	CYP2C9 inhib 84.0, CYP2C19 inh 76.1
COc1ccc(Cl)cc1NC(=O)CCN1CCN(C)CC1	none
COc1cccc(OCc2nc3ccccc3c(=O)n2N)c1	none
Cc1ccc(S(=O)(=O)N/N=C\c2ccc(Cl)c([N+](=O)[O-])c2)cc1	CYP2C9 inhib 70, CYP2C19 inh 87
CC(C)(C)c1nc(N2CCN(C(=O)c3ccco3)CC2)c2nnn(Cc3ccccc3)c2n1	none
CCOC(=O)c1nnc(-c2ccccc2)nc1Sc1c(Cl)cccc1Cl	CYP2C9 inhib 57.8
O=C(Nc1ccc(S(=O)(=O)N2CCCCCC2)cc1)c1ccco1	none
Cc1ccc(S(=O)(=O)C2(C(=O)Nc3ccc4c(c3)OCO4)CC2)cc1	CYP2C9 inhib 83.1, CYP2C19 inh 86.9 (no result: sEH act, sEH inhibitor)
O=C(COC(=O)c1cc(S(=O)(=O)N2CCCCC2)ccc1N1CCOCC1)NC1CCCCC1	none
CCOc1cc(CNCCO)cc(Br)c1OCc1ccc(Cl)cc1	CYP2C19 inh 77.7
COc1ccc(S(=O)(=O)N(C)CC(=O)Nc2ccccc2OC)cc1	CYP2C19 inh 73.1
CCOC(=O)C(C)On1c(SC(C)C(=O)OCC)nc2ccccc2c1=O (stereo not given)	none (no result: CYP2C9 inhib, CYP2C19 inh, CYP2C19 act, CYP2C9 act)
Cn1c(Cl)c(/C=N/OC(=O)c2ccccc2Cl)c2ccccc21	none
COc1ccc(CCN(Cc2cc3cccc(C)c3[nH]c2=O)C(=O)NC2CCCCC2)cc1OC	CYP2C9 inhib 75, CYP2C19 inh 66
Nc1ccc(-n2nncc2-c2ccc(Cl)cc2)cc1	CYP2C9 inhib 57, CYP2C19 inh 64
COc1ccc(-c2nc3ccccc3c(=O)n2CCCN2CCOCC2)cc1	CYP2C19 inh 90.2
CC(Cc1ccccc1)NC(=O)CSc1nc2nc3c(cc2c(=O)n1-c1ccccc1)COC(C)(C)C3 (stereo not given)	none
Cc1ccc(NC(=O)C2CCN(S(=O)(=O)c3c(C)n[nH]c3C)CC2)nc1	none (no result: sEH act, sEH inhibitor)
COc1ccc(-c2nc3n(c(=O)c2C#N)CCCS3)cc1	none
CS(=O)(=O)N1CCN(Cc2ccccc2C(F)(F)F)CC1	CYP2C19 inh 73.3
c1ccc(CNc2nnnn2-c2ccccc2)cc1	none (no result: CYP2C9 inhib, CYP2C19 inh, CYP2C19 act, CYP2C9 act)
Cc1nc(CSc2ccc(Cl)cc2)cc(NCc2ccccc2)n1	CYP2C9 inhib 91.1, CYP2C19 inh 85.0
Cc1cc(C)c2oc(=O)cc(CN3CCN(Cc4ccc5c(c4)OCO5)CC3)c2c1	none
CC(=O)c1c(C)n(-c2ccccc2)c2ccc(OCC(O)CN3CCOCC3)cc12 (stereo not given)	CYP2C9 inhib 67.8, CYP2C19 inh 77.4
O=C(Cn1c(CN2CCCCC2)nc2ccccc2c1=O)NCc1ccco1	CYP2C9 inhib 75.0, CYP2C19 inh 54.7
CCOC(=O)c1ccc(NC(=O)NCc2ccncc2)cc1	CYP2C9 inhib 73
CCOc1ccc(Nc2oc(-c3ccccc3Cl)nc2C#N)cc1	CYP2C9 inhib 76.5
C/C(=N\N=C(/N)SC1CC(=O)N(c2cccc(Cl)c2)C1=O)c1cccs1 (stereo not given)	CYP2C9 inhib 61
CCOc1cc(CNc2ccc3c(c2)CCC3)ccc1O	CYP2C9 inhib 77.4, CYP2C19 inh 90.8
O=C(NCCSCc1ccccc1)c1cc(S(=O)(=O)N2CCOCC2)ccc1F	CYP2C9 inhib 70, CYP2C19 inh 51 (no result: sEH act, sEH inhibitor)
CC(C)Oc1cccc(C(=O)O)c1	none
CCCCC(C(=O)NCCC(C)C)N(CCCN1CCOCC1)C(=O)c1snc(C(N)=O)c1N (stereo not given)	none
CCOC(=O)c1cnn(-c2ccccc2)c1-n1cccc1C(=O)C(=O)Nc1ccccc1C(F)(F)F	CYP2C9 inhib 65, CYP2C19 inh 54
Cc1nc(N2CCC(C)CC2)c2oc3ccccc3c2n1	CYP2C9 inhib 69.9, CYP2C19 inh 66.6
CCOC(=O)C1CCN(CC(O)COc2ccc(C(=O)CC)cc2)CC1 (stereo not given)	none
Cn1c(=O)c2c(nc(NCc3ccc4c(c3)OCO4)n2Cc2ccccc2)n(C)c1=O	CYP2C9 inhib 65.3, CYP2C19 inh 56.4
CCn1c(COc2ccc(C)cc2)nnc1SCc1nc2ccccc2[nH]1	none
Cc1cc(C)cc(OC(=O)CS(=O)c2ccc(C(F)(F)F)cc2[N+](=O)[O-])c1 (stereo not given)	CYP2C9 act 2
O=C1CC(c2cccs2)c2cc3c(cc2N1)OCO3 (stereo not given)	CYP2C19 inh 67.1
Cc1nn(Cc2ccccc2)c(C)c1NC(=O)CSc1nnc(-c2cc(Cl)ccc2O)n1C	none
O=C(c1cc(C2CC2)on1)N1CCN(c2ccccc2)CC1	CYP2C9 inhib 52, CYP2C19 inh 91
COCCNC(=O)c1onc(CSc2cccc(Cl)c2)c1C(=O)O	none
CCN(CC)c1cc(C)c2cc(NC(=O)CNC(C)=O)ccc2n1	none
Cc1ccc(O)c(NC(=O)C2CC(c3c(F)cccc3Cl)=NO2)c1 (stereo not given)	CYP2C19 inh 94.3
COc1cccc(OCCN2CCN(c3ncnc4c3cnn4-c3ccccc3)CC2)c1	none (no result: sEH act, sEH inhibitor)
CCn1c(COc2ccccc2C)nnc1SCC(=O)CC(=O)Nc1ccccc1OC	CYP2C9 act 2.5
CCN1CCN(C(=O)Nc2ccccc2OC)CC1	none (no result: CYP2C9 inhib, CYP2C19 inh, CYP2C19 act, CYP2C9 act)
Cc1nn2c(N3CCN(c4ccccn4)CC3)cc(C(C)C)nc2c1-c1ccccc1	CYP2C9 inhib 62 (no result: sEH act, sEH inhibitor)
CSc1ccccc1-c1nnc(-c2ccc(C)cc2)o1	none
Cc1ccc(-n2c(C)cc(C(=O)CSc3nncs3)c2C)cc1	CYP2C9 inhib 89.5, CYP2C19 inh 99.5 (no result: sEH act, sEH inhibitor)
